Assay in all cases: NCI-60 one-dose screen, 48 h (100 = growth as untreated, 0 = no growth, -100 = all killed)
Experiment [1] relates to NCI-H23 lung. The following applies: 10 µM unless noted.
For experiment [2], the system named is NCI-H226 lung. The following applies: 10 µM unless noted.
Experiment [3] relates to NCI-H322M lung. The following applies: 10 µM unless noted.
The test system of experiment [4] is NCI-H460 lung. The following applies: 10 µM unless noted.
The subject of experiment [5] is HOP-92 NSCLC. The settings on record: 10 µM.
The subject of experiment [6] is NCI-H522 lung. The following applies: 10 µM.
Experiment [7] deals with A549/ATCC NSCLC. The following applies: 10 µM unless noted.
The subject of experiment [8] is 786-0 renal. The following applies: 10 µM unless noted.
Experiment [9] relates to COLO 205 colon. The following applies: 10 µM unless noted.
For experiment [10], the system named is DU-145 prostate. The following applies: 10 µM unless noted.
For experiment [11], the system named is K-562 leukemia. The following applies: 10 µM unless noted.
The test system of experiment [12] is MALME-3M melanoma. The settings on record: 10 µM unless noted.
Experiment [13] concerns MDA-MB-231 breast. The following applies: 10 µM unless noted.
For experiment [14], the system named is RXF 393 renal. The following applies: 10 µM unless noted.
Experiment [15] deals with SF-268 CNS. The following applies: 10 µM unless noted.
In experiment [16] the test system is SF-295 CNS. The settings on record: 10 µM unless noted.
Experiment [17] deals with SF-539 CNS. The following applies: 10 µM unless noted.
Experiment [18] deals with UACC-257 melanoma. The settings on record: 10 µM unless noted.
The subject of experiment [19] is M14 melanoma. The following applies: 10 µM unless noted.

This is part of a sample that, as a whole, favours compounds with a hit. Of some 83,000 tested, about 20% had one in any assay.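 Note: values are percent growth. 100 is the growth of untreated cells, values between 100 and 0 indicate rising inhibition; between -100 and 0 indicates cell death.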 Values without a mark were called inactive. Calls of active or inactive are those of the source. Rule for the calls: active = growth percent below 10; inactive = the rest.

In the case of `CCC(C)C1NC(=O)C(CCCCN)NC(=O)C(CCCCN)NC(=O)C(CC(C)C)NC(=O)C(CCCCN)NC(=O)C(C(C)CC)NC(=O)C(C(C)C)NC(=O)C(C(C)CC)NC(=O)C(CCCCN)NC(=O)C(CCCCN)NC(=O)C(C)NC(=O)C(CCCCN)NC(=O)C(CC(C)C)NC1=O` (stereo unspecified), the growth is 16.6% in experiment [1]; 46.8% in experiment [2]; 82% in experiment [3]; 14.8% in [4]; -9.52% (active) in [5]; 9.29% (active) in [6]. The growth was 20.2% in [7]; 20.8% in [8]; -59.4% (active) in experiment [9]; 25.5% in [10]; 9.18% (active) in experiment [11]; 9.48% (active) in [12]. For the same compound, the growth in [13] is -0.123% (active); in experiment [14], 45.2%; in [15] it was 19.5%; in [16] it was 27.4%; in experiment [17] it was 67.5%; in experiment [18], 7.94% (active). Also, the growth in [19] is 22.2%.

With `NC(=O)c1c(Nc2ccccc2)nn2cc(-c3nc4ccccc4s3)c(N)nc12`, the growth in [1] was 95.2%; in experiment [2], 85.5%; in [3], 103%; in experiment [4] it was 98.6%; in experiment [5], 93.2%; in experiment [6], 91.4%. Also, the growth is 105% in [7]; 109% in [8]; 106% in experiment [9]; 107% in experiment [10]; 93.1% in [11]; 96% in [12]. For the same compound, the growth was 84.7% in experiment [13]; 102% in experiment [14]; 95.6% in [15]; 98.7% in [16]; 95.3% in experiment [17]; 118% in [18]. For the same compound, in experiment [19], the growth is 93.5%.

Consider `O=C(O)CC1Cc2ccccc2C1C(=O)O` (stereo unspecified), for which the growth in experiment [1] is 93.5%; in experiment [2] it was 102%; in [3], 113%; in experiment [4] it was 106%; in [5], 108%; in experiment [6], 95.9%. Moreover, the growth was 103% in [7]; 105% in experiment [8]; 114% in [9]; 106% in experiment [10]; 91.5% in experiment [11]; 103% in [12]. Besides, the growth in experiment [13] was 105%; in [14], 105%; in experiment [15], 100%; in [16], 100%; in experiment [17], 99.1%; in [18] it was 107%. For the same compound, in experiment [19], the growth was 95.9%.

Take `Cc1ccc(S(=O)(=O)NC(CCC(=O)Nc2ccccc2)C(=O)Nc2ccccc2)cc1` (stereo unspecified): the growth in experiment [1] is -24.8% (active); in [2], 6.72% (active); in experiment [3] it was -17% (active); in experiment [4], -4.49% (active); in [5], -45.2% (active); in [6], -71.8% (active). Also, the growth is -19% (active) in experiment [7]; -15.6% (active) in experiment [8]; -22.6% (active) in experiment [9]; 5.02% (active) in [10]; 3.93% (active) in experiment [11]; -36.5% (active) in [12]. Moreover, the growth in experiment [13] is -30.1% (active); in experiment [14] it was -24.6% (active); in experiment [15], 8.46% (active); in [16], -3.31% (active); in experiment [17], -75.6% (active); in experiment [18], -18.4% (active). In addition, the growth in experiment [19] was 3.93% (active).

Turning to `COc1cc(N2C(=O)C=CC2=O)ccc1N1C(=O)C=CC1=O`, the growth was 105% in experiment [1]; 105% in [2]; 116% in experiment [3]; 104% in experiment [4]; 93.1% in experiment [5]; -59.8% (active) in experiment [6]. Further, the growth in experiment [7] was 103%; in experiment [8], 107%; in experiment [9], 53%; in experiment [10], 114%; in experiment [11] it was 64.5%; in experiment [12] it was 97.3%. Besides, the growth was 116% in experiment [13]; 110% in experiment [14]; 105% in experiment [15]; 99.9% in [16]; 101% in experiment [17]; 104% in experiment [18]. For the same compound, the growth in [19] is 103%.

With `Nc1ccc(S(=O)(=O)Nc2cc(F)cc(F)c2)cc1`, the growth is 111% in experiment [1]; 104% in experiment [2]; 114% in experiment [3]; 110% in experiment [4]; 99.9% in experiment [5]; 94.9% in [6]. The growth in [7] is 119%; in experiment [8], 99.7%; in [9] it was 112%; in [10], 94.5%; in experiment [11], 71.9%; in experiment [12] it was 131%. For the same compound, the growth in experiment [13] was 90.9%; in experiment [14], 20.1%; in [15], 130%; in [16], 103%; in experiment [17], 85.6%; in experiment [18] it was 95.5%. Further, in experiment [19], the growth is 91.1%.

As to `CCC1(CC)C(OC)NC(Br)=C(C#N)C1(C#N)C(N)=O` (stereo unspecified), the growth in [1] is 99.1%; in [2], 114%; in experiment [3] it was 118%; in experiment [4], 115%; in experiment [5], 77.3%; in [6] it was 98%. In addition, the growth in [7] was 114%; in experiment [8], 94.3%; in [9], 126%; in experiment [10], 97.5%; in experiment [11] it was 91.5%; in experiment [12], 137%. The growth is 102% in [13]; -5.04% (active) in experiment [14]; 131% in experiment [15]; 122% in experiment [16]; 93.9% in experiment [17]; 103% in experiment [18]. The growth in experiment [19] is -100% (active).

As for `COC(=O)c1ccc2[nH]c(O)c(C(=Nc3ccc(N(C)C(=O)CN4CCN(C)CC4)cc3)c3ccc(C)cc3)c2c1`, the growth in experiment [1] is -9.95% (active); in experiment [2], 5.6% (active); in experiment [3], 19.8%; in experiment [4], -43.1% (active); in experiment [5], 38.7%; in experiment [6], -33.6% (active). The growth in experiment [7] is -30.2% (active); in [8] it was -85.1% (active); in [9], -61.2% (active); in experiment [10], -14.2% (active); in experiment [11], -32.9% (active); in [12] it was -94.6% (active). Also, the growth was -22.9% (active) in [13]; -98.2% (active) in experiment [14]; 5.16% (active) in experiment [15]; 1.13% (active) in experiment [16]; -96.1% (active) in [17]; -59.4% (active) in experiment [18]. Also, the growth in [19] is -83.7% (active).

Turning to `CC(=O)OCC1O[C@@H](OC(C)=O)[C@@H](NC(=O)NS(=O)(=O)c2ccccc2)C(OC(C)=O)[C@@H]1OC(C)=O` (stereo partly specified), the growth is 113% in experiment [1]; 99.7% in experiment [2]; 98.7% in experiment [3]; 117% in [4]; 97.9% in experiment [5]; 96% in experiment [6]. For the same compound, the growth was 106% in experiment [7]; 98.3% in experiment [8]; 120% in experiment [9]; 108% in experiment [10]; 94.6% in experiment [11]; 103% in experiment [12]. Moreover, the growth is 105% in experiment [13]; 108% in [14]; 100% in experiment [15]; 94.4% in [16]; 97.2% in experiment [17]; 118% in [18]. Besides, the growth in experiment [19] was 108%.

For the origin of these results see PubChem BioAssay (NCI).
